Screening results (PubChem BioAssay)
Sampled rows, rich in hits. Any-hit rate of the full collection: about 12%.
Sm TGR inh – S. mansoni TGR enzyme inhibition; Q962Y6; purified TGR, DTNB reduction, TNB absorbance 405 nm; Potency, µM (top dose mostly 114 µM), most hits filed as inhibitors; 360,000 tested, 3% active; AID 485364; note: nearly all actives have a fitted effect of over 60% in size
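First, TGR (20 nM dispensed) and NADPH were mixed with compound. Second, a 15 min room-temperature incubation followed. Third, further NADPH and then DTNB were added to start the reaction. Finally, TNB absorbance was monitored kinetically.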
SARS PLpro yeast – SARS-CoV PLP inhibition in yeast; S. cerevisiae expressing SARS-CoV PLpro, growth rescue; Potency, µM (highest dose often 32.9 µM), usual class: activators; 330,000 tested, 0.19% active; calls by dose curve; note: nearly all actives have a fitted effect of over 55% in size
Pf growth 96h – P. falciparum growth inhibition at 96 hours | Potency, µM (series often up to 28.7 µM), hits mostly inhibitors | P. falciparum luciferase reporter growth, 96 h | 320,000 tested, 6.9% active | AID 504834
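Two parasite generations (96 h, 37 C, 5% CO2) of compound exposure in infected erythrocytes (0.05% parasitemia, 2% hematocrit). Luciferase-reporter P. falciparum; decreased luminescence indicates inhibited growth, aimed at apicoplast-acting delayed death.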
Pf growth 48h – P. falciparum growth inhibition at 48 hours (one generation) | P. falciparum luciferase growth in erythrocytes, 48 h | Potency, µM (series often up to 28.7 µM), usual class: inhibitors | 310,000 tested, 5.9% active
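Here the parasites carry a stable luciferase gene and grow inside erythrocytes in Albumax-based RPMI medium with compound for one erythrocytic cycle. Activity is scored as loss of luminescent signal.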
Large screens that a line does not name were inactive; ! = a repeat was not active. Unless noted, calls come from the whole dose curve; as a rule, active = well fitted curve in the direction sought with a large enough effect; inconclusive = small, poorly fitted or top-dose-only effect, or another doubt; inactive = no such curve, though single readings can be large; an effect the other way counts as inactive or inconclusive.

COc1ccc2ccc(O)c(CN3CCN(S(=O)(=O)c4cccc(C(F)(F)F)c4)CC3)c2c1	Sm TGR inh 2.51µM, Pf growth 96h inconclusive, Pf growth 48h inconclusive
O=C(c1cccs1)c1no[n+]([O-])c1C(=O)c1cccs1	Sm TGR inh 0.1µM
CS(=O)(=O)N(CC(=O)NCc1ccco1)Cc1ccc(Cl)cc1	Sm TGR inh 11µM (no result: Pf growth 96h)
CCN(CC)S(=O)(=O)c1ccc(OC(C)C)c(NC(=O)c2c3c(nc4ccccc24)CCN(Cc2ccccc2)C3)c1	Pf growth 96h 2.94µM, Pf growth 48h 2.62µM
CN1CCCC(CC2c3ccccc3Sc3ccccc32)C1 (stereo unspecified)	Pf growth 96h inconclusive, Pf growth 48h 9.3µM (no result: SARS PLpro yeast)
Cc1ccc(NC(=O)C(OC(=O)c2ccccc2Cl)c2ccccc2)cc1Cl (stereo unspecified)	none
COc1cccc(-n2c(CN3CCN(Cc4ccccc4)CC3)nc3ccc([N+](=O)[O-])cc3c2=O)c1	Pf growth 48h 11.7µM
CCCN(C(=O)CCOc1ccc(C(C)(C)C)cc1)c1c(N)n(Cc2ccccc2)c(=O)[nH]c1=O	Pf growth 96h inconclusive, Pf growth 48h 2.62µM
Cc1ccccc1OCC(=O)N(Cc1ccco1)c1c(N)n(Cc2ccccc2)c(=O)[nH]c1=O	Sm TGR inh 44.7µM
O=C(COc1cccc(C(F)(F)F)c1)NCC(c1ccco1)N1CCCCC1 (stereo unspecified)	Pf growth 96h inconclusive, Pf growth 48h 15µM
Cc1nn(-c2ccccc2)c2c1C(c1ccncc1)C(C#N)=C(N)O2 (stereo unspecified)	none (no result: Pf growth 96h)
CC(Sc1ncccn1)C(=O)NC1(C#N)CCCCC1 (stereo unspecified)	none
Nc1c(C(=O)OCc2ccccc2)c2nc3ccccc3nc2n1Cc1cccs1	Pf growth 96h 15µM (no result: Pf growth 48h)
CC/C(=C\C=C\[C@@H]1C=C[C@@H]2CCC[C@H]2[C@@H]1C(=O)c1ccc[nH]1)[C@@H]1O[C@@H]([C@@H](C)C(=O)O)CC[C@@H]1C	Pf growth 96h inconclusive, Pf growth 48h 2.62µM
COc1cccc(/C(C)=N/Nc2ccc(S(=O)(=O)N3CCCCC3)cn2)c1	Pf growth 96h inconclusive, Pf growth 48h inconclusive
Cc1nc2ncnn2c(C)c1CCC(=O)NC(C)CCc1ccco1 (stereo unspecified)	Pf growth 96h 12µM
N#CC(C#N)=NNc1ccc(S(=O)(=O)N2CCCC2)cc1	Sm TGR inh 20µM
CCOC(=O)c1cnc(-n2nc(C)cc2C)nc1Oc1ccc(C#N)cc1	none
CN1C(=O)C[C@@H](C(=O)N[C@@H](Cc2cnc[nH]2)C(=O)N2CCC[C@H]2C(N)=O)NC1=O	none (no result: Sm TGR inh, SARS PLpro yeast)
CCN(CC)c1ccc(CNc2ccc3c(c2)ncn3CC)cc1	Sm TGR inh inconclusive
COc1ccc(NC(=O)CN(C)C(=O)c2oc3ccccc3c2C)cc1	Pf growth 96h 3.7µM, Pf growth 48h inconclusive
COCCCNC(=O)c1c(NC(=O)c2ccccc2Cl)n(Cc2ccccc2)c2nc3ccccc3nc12	Pf growth 96h inconclusive, Pf growth 48h inconclusive
COCCN(C(=O)CCC(=O)Nc1nccs1)C(C(=O)NCCC(C)C)c1ccc(OC)cc1 (stereo unspecified)	Pf growth 48h inconclusive
O=c1cnn(Cc2c(Cl)cccc2Cl)c2ccccc12	Pf growth 96h 9.3µM, Pf growth 48h 13µM
CSc1cccc(NC(=S)N2CCC(N(C)C3CCCCCC3)CC2)c1	Sm TGR inh 50µM
Cc1ccc(C(=O)Nc2ccc(Br)c(C(F)(F)F)c2)cc1	Pf growth 96h 12µM, Pf growth 48h inconclusive
COC(=O)NC(NC(=S)Nc1ccccc1OC)C(Cl)(Cl)Cl (stereo unspecified)	Pf growth 96h inconclusive, Pf growth 48h inconclusive
Cc1cc(N2C(=O)C(=O)/C(=C(/O)c3ccccc3)C2c2cccs2)no1 (stereo unspecified)	Sm TGR inh 39.8µM
Cc1ccc(C)c(N2CCN(C(=O)c3ccc(CS(=O)(=O)c4ccc(Br)cc4)o3)CC2)c1	none (no result: SARS PLpro yeast, Pf growth 96h, Pf growth 48h)
CCCOCn1cc(F)c(=O)[nH]c1=O	Pf growth 96h 5.2µM, Pf growth 48h inconclusive
COc1ccccc1C(=O)NCc1nnnn1-c1ccc(C)c(C)c1	none (no result: SARS PLpro yeast, Pf growth 96h, Pf growth 48h)
O=S(=O)(c1cccc(COc2c(Cl)cccc2Cl)c1)N1CCOCC1	Pf growth 96h inconclusive
COc1ccc(-c2cc(=O)oc3cc(OC(C)C(=O)NC4CC4)ccc23)cc1 (stereo unspecified)	Pf growth 96h 2.9µM, Pf growth 48h inconclusive
CCOC(=O)C1CCN(S(=O)(=O)c2cc(-c3cc(C)no3)ccc2OC)CC1	none (no result: SARS PLpro yeast, Pf growth 96h, Pf growth 48h)
Cc1ccc(S(=O)(=O)N2CCN(C(=O)c3ccc(N4CCCCC4)c([N+](=O)[O-])c3)CC2)cc1	Pf growth 96h 10.4µM, Pf growth 48h inconclusive
COC(=O)c1ccc(C23CC4(C2)[C@H](CN(C)[C@@H]4c2ccccc2)C3c2ccc(C(F)(F)F)cc2)cc1 (stereo partly specified)	Pf growth 96h inconclusive, Pf growth 48h 10µM
C#CCOCCOCCOCCNc1nc(N2CCN(C(=O)C([C@@H](C)CC)n3cc(C(N)CC(C)C)nn3)CC2)nc(N2CCN(C(=O)[C@H](CCC(=O)O)n3cc(C(N)CC(C)C)nn3)CC2)n1 (stereo partly specified)	none
COc1ccc(N2CCN(C(=O)C3CCN(C(=O)c4ccc([N+](=O)[O-])cc4)CC3)CC2)cc1	Pf growth 48h inconclusive
O=C(CSc1nc2c(cnn2-c2ccc(F)cc2)c(=O)[nH]1)Nc1ccccc1C(F)(F)F	none (no result: SARS PLpro yeast, Pf growth 96h, Pf growth 48h)
CC(=O)N(CC(=O)Nc1nn(-c2ccccc2)nc1C(N)=O)Cc1ccccc1	Pf growth 48h 1µM (no result: Pf growth 96h)
COc1ccc(NC(=O)CSc2nccn2-c2ccccc2)cc1	none
Cc1ccc(-c2cc(C(=O)Nc3c(C)n(C)n(-c4ccccc4)c3=O)no2)cc1	none
COc1cc(OC)cc(-c2cc3nc(C)c(CCC(=O)O)c(C)n3n2)c1	Pf growth 96h 9.3µM (no result: Pf growth 48h)
CCOc1ccc(NCC(=O)N/N=C/C=C/c2ccccc2)cc1	none
CCOc1ccc(CNC(=O)c2cc3ccccn3n2)cc1	none (no result: SARS PLpro yeast, Pf growth 96h, Pf growth 48h)
C#CCOCCOCCOCCNc1nc(N2CCN(C(=O)[C@H]([C@@H](C)CC)n3cc([C@@H](N)Cc4ccc(O)cc4)nn3)CC2)nc(N2CCN(C(=O)[C@H](Cc3ccc(O)cc3)n3cc([C@@H](N)C(C)CC)nn3)CC2)n1 (stereo partly specified)	Pf growth 96h inconclusive, Pf growth 48h inconclusive
COc1ccc(-n2c(N)c(C(=O)Nc3c(C)n(C)n(-c4ccccc4)c3=O)c3nc4ccccc4nc32)cc1	Pf growth 96h 1.7µM, Pf growth 48h 4.7µM
[S]=[Sb][S][Sb]=[S]	none (no result: Sm TGR inh, SARS PLpro yeast)
Cc1cccc(C(=O)NC(NCc2ccco2)C(Cl)(Cl)Cl)c1 (stereo unspecified)	none
C=C[C@@H](C)N(Cc1ccc(OC)cc1)S(=O)(=O)N(Cc1ccccc1)[C@H](C=C)C(C)C	Pf growth 96h inconclusive, Pf growth 48h 3.3µM
CC1(C)CC2(C)OC(=N)C1(C#N)C2(C#N)C#N (stereo unspecified)	Sm TGR inh 13µM
COc1ccc(NC(=O)CN2CCC(n3c(C)nc4cc(F)ccc43)CC2)c(OC)c1	Pf growth 48h inconclusive
